Here are results for five molecules from PubChem BioAssay AID2690 (NMMLSC, 2010).

Each structure is given as a SMILES string. The whole screen tested about 330,000 compounds, of which about 590 (0.18%) were called active.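 How the source made its calls: active means superoxide response under a set limit, about three screen SD below normal (cut at about 65% in these data); inactive means the rest.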 Many of the other results were omitted from the sample, so actives are more common in it than they were.

The assay can be described thus: reduction of superoxide in aged yeast, primary screen, HTS (AID 2690).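 Further: yeast aged for seven days with compound at 30 °C before DHE staining; 100% = average MFI of all compound-treated wells on the plate with controls excluded.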 Conditions: S. cerevisiae aged cells, superoxide DHE fluorescence; at 10 µM; active compounds read low.
Regarding `Cc1cc(C)cc(NC(=S)NC2CC3CCCC(C2)N3Cc2cccs2)c1` (stereo not given), the superoxide response (% of plate mean) is 101% (inactive). For the molecule `O=C(CCNS(=O)(=O)c1ccccc1)Nc1ccc(Cl)cc1C(=O)c1ccccc1`, the superoxide response (% of plate mean) was 83.2% (inactive). Turning to `CN1CCN(C(=S)SCC(=O)Nc2ccc(Cl)cc2C(=O)c2ccccc2)CC1`, the superoxide response (% of plate mean) is 63.3% (active). As to `O=C(COC(=O)c1ccccc1)Nc1ccc(Cl)cc1C(=O)c1ccccc1`, the superoxide response (% of plate mean) is 104% (inactive). With `CNCC[C@H](Oc1ccc(C(F)(F)F)cc1)c1ccccc1`, the superoxide response (% of plate mean) is 88.9% (inactive).
